Consider 7 compounds from PubChem BioAssay (Tox21).

Values without a mark were called inactive. Results filed as inconclusive are left out. Active and inactive are the calls of the source. Unless noted, calls follow the shape of the dose curve; as a rule, active = well fitted curve in the direction sought with a large enough effect in the repeat runs; inconclusive = weak or mixed curves; inactive = no such curve, though single readings can be large; an effect the other way counts as inactive or inconclusive.

Assay [1] is described as follows: qHTS assay to identify small molecule agonists of the hypoxia (HIF-1) signaling pathway - cell viability counter screen (AID 1224844; calls by dose curve; also: nearly all actives have a fitted effect of over 50% in size). An outline of the steps: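 HRE-bla ME-180 cells in medium with 0.5% dialyzed FBS were preincubated 5 hrs at 37C, exposed to compounds for 17 hrs, then viability was read as CellTiter-Glo luminescence after 30 min at room temperature, in the reporter wells.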

Assay [2] can be described thus: qHTS assay to identify small molecule agonists of the hypoxia (HIF-1) signaling pathway (AID 1224846; active = well fitted activation curve with a large enough effect in the signal ratio in the repeat runs, not every such curve was filed as active; the % refers to the signal ratio). The essentials:
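HRE-bla ME-180 cells (beta-lactamase reporter under hypoxia response element) were plated at 2,000 cells/well in medium with 0.5% dialyzed FBS, rested 5 hrs, then given compounds in DMSO for 17 hrs at 37C, 5% CO2. Reporter induction was read with CCF4-AM FRET substrate.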

Assay [3] in a line: qHTS assay to identify small molecule agonists of H2AX - cell viability counter screen (AID 1224847; calls by dose curve; also: top concentration of the series differs between compounds; nearly all actives have a fitted effect of over 30% in size). The essentials:
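After overnight plating of 1000 CHO-K1 cells per well, a 15-concentration compound series was applied for 3 hr at 37C. Luminescence from CellTiter-Glo, read following 30 min at room temperature, reflected cell viability.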

The nature of assay [4]: qHTS assay to identify small molecule antagonists of the estrogen related receptor (ERR) signaling pathway from Tox21 library (AID 1224848). Also: nearly all actives have a fitted effect of over 50% in size. Also: potency is read from the fitted curve at half-maximal effect. The essentials:
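ERR reporter cell line (from NTP) seeded 2,000 cells/well, rested 6 h at 37 C/5% CO2, then pin-dosed with compounds in DMSO. After 18 h at 37 C, ONE-Glo added; luminescence read after 30 min at room temperature.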

The nature of assay [5]: qHTS assay to identify small molecule agonists of the estrogen related receptor (ERR) signaling pathway from Tox21 library (AID 1224849; calls by dose curve; also: nearly all actives have a fitted effect of over 15% in size). To be noted: ERR reporter cell line, ONE-Glo luciferase, 18 h. The essentials:
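ERR reporter cell line (NTP) seeded, rested 6 h at 37 C/5% CO2, then pinned with Tox21 compounds in DMSO. After 18 h at 37 C, ONE-Glo luciferase luminescence was read following 30 min at room temperature.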

A short description of assay [6]: qHTS RealTime-Glo MT Cell Viability Assay in HepG2 cells - 24 hour (AID 1224867). Also: nearly all actives have a fitted effect of over 50% in size. An outline of the steps: (§1)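 Cells + NanoLuc/prosubstrate dispensed (600 cells/well) → 5 h at 37 C/5% CO2 → compounds in DMSO transferred → 40 h incubation at 37 C, luminescence read at 0, 8, 16, 24, 32, 40 h.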
Assay [7] is described as follows: A CellTox Green Cytotoxicity Assay to monitor cytotoxicity in HEK293 cells - 0 hour (AID 1224869). Also: nearly all actives have a fitted effect of over 50% in size. The essentials:
(§2)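 HEK293 cells premixed with CellTox Green dye were seeded at 600 cells/well and left 5 h at 37 C/5% CO2 before pin transfer of 23 nL compound in DMSO. Fluorescence from dye bound to dead-cell DNA was read during 40 h treatment.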

The nature of assay [8]: qHTS RealTime-Glo MT Cell Viability Assay in HepG2 cells - 40 hour (AID 1224870). Also: nearly all actives have a fitted effect of over 50% in size. An outline of the steps: (§3)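 HepG2 cells (600/well) mixed with RealTime-Glo MT reagent, settled 5 h at 37 C/5% CO2 before compound addition. Nonlytic NanoLuc luminescence from viable-cell prosubstrate reduction read repeatedly during 40 h treatment at 37 C.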
The nature of assay [9]: A CellTox Green Cytotoxicity Assay to monitor cytotoxicity in HEK293 cells - 40 hour (AID 1224871). Also: nearly all actives have a fitted effect of over 45% in size. An outline of the steps:
as §2

The nature of assay [10]: qHTS RealTime-Glo MT Cell Viability Assay in HEK293 cells - 40 hour (AID 1224874). Also: nearly all actives have a fitted effect of over 50% in size. Also: potency is read from the fitted curve at half-maximal effect. To be noted: RealTime-Glo luminescence; max response: hits give low values. An outline of the steps:
(§4)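 HEK293 cells mixed with RealTime-Glo reagents (NanoLuc plus cell-permeant prosubstrate) at 600 cells/well, preincubated 5 h at 37 C/5% CO2, then given 23 nL compound in DMSO. Nonlytic luminescence from viable cells was read at 0, 8, 16, 24, 32 and 40 h.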

Assay [11] in a line: A CellTox Green Cytotoxicity Assay to monitor cytotoxicity in HEK293 cells - 24 hour (AID 1224875). Also: nearly all actives have a fitted effect of over 45% in size. The essentials:
as §2

Assay [12] can be described thus: A CellTox Green Cytotoxicity Assay to monitor cytotoxicity in HepG2 cells - 16 hour (AID 1224876). Also: nearly all actives have a fitted effect of over 45% in size. The essentials:
(§5)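 HepG2 cells were seeded together with the CellTox Green dye at 600 cells/well, left 5 h at 37 C/5% CO2, then given compounds in DMSO. Fluorescence from dye bound to dead-cell DNA was read repeatedly over 40 h of treatment at 37 C.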

A short description of assay [13]: qHTS RealTime-Glo MT Cell Viability Assay in HepG2 cells - 32 hour (AID 1224877). Also: nearly all actives have a fitted effect of over 55% in size. An outline of the steps:
as §1

A short description of assay [14]: A CellTox Green Cytotoxicity Assay to monitor cytotoxicity in HepG2 cells - 24 hour (AID 1224878). Also: nearly all actives have a fitted effect of over 45% in size. The essentials: as §5
A short description of assay [15]: A CellTox Green Cytotoxicity Assay to monitor cytotoxicity in HepG2 cells - 40 hour (AID 1224879). Also: nearly all actives have a fitted effect of over 40% in size. Also: potency is read from the fitted curve at half-maximal effect. An outline of the steps: as §5
The nature of assay [16]: qHTS RealTime-Glo MT Cell Viability Assay in HEK293 cells - 0 hour (AID 1224880). The essentials:
as §4

Assay [17] in a line: qHTS assay to identify small molecule agonists of H2AX (AID 1224845; active = well fitted activation curve with a large enough effect in the signal ratio in the repeat runs, not every such curve was filed as active; the % refers to the signal ratio). An outline of the steps: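 Wild-type CHO-K1 cells, plated overnight, exposed 3hr at 37C to 15 concentrations (0.76% DMSO final). Lysed, then HTRF anti-pH2AX (S139) cryptate and anti-H2AX-d2 antibodies, 24 hr room temperature; 665/620 nm emission read.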
A short description of assay [18]: qHTS RealTime-Glo MT Cell Viability Assay in HEK293 cells - 32 hour (AID 1224868). Also: nearly all actives have a fitted effect of over 50% in size. Also: potency is read from the fitted curve at half-maximal effect. An outline of the steps:
(§6)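 Tox21 10K qHTS, HEK293, 600 cells/well, RealTime-Glo reagent co-dispensed with cells; 5 h preincubation, compound by pintool, 37 C, luminescence at 0–40 h.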

A short description of assay [19]: qHTS RealTime-Glo MT Cell Viability Assay in HepG2 cells - 8 hour (AID 1224873). Also: nearly all actives have a fitted effect of over 55% in size. The essentials: as §3
Assay [20] is described as follows: qHTS RealTime-Glo MT Cell Viability Assay in HEK293 cells - 16 hour (AID 1224872). Also: nearly all actives have a fitted effect of over 50% in size. Also: potency is read from the fitted curve at half-maximal effect. The essentials: as §6
% is scaled to controls: 0 for no effect and ±100 for the full control effect.

`C=CCc1ccccc1O`: the Potency result in assay [1], in assay [3], in assay [4], in assay [6], in assay [7] and in assay [8] was “inactive” throughout. Further, the Potency result in [9], in [11], in assay [12], in [13], in assay [14] and in assay [15] was “inactive” in each case. Further, the compound was called inactive in [2] and in assay [16]. Besides, the activity change, positive = activation in assay [5] (at 92.4 µM (top of the series)) was 0.524%. Further, in assay [10], the max response was 7.74%.

`C=CCN1C[C@H](C)N([C@H](c2ccc(C(=O)N(CC)CC)cc2)c2cccc(OC)c2)C[C@H]1C`: the Potency result in [1], in assay [17], in assay [6], in assay [8], in assay [19] and in assay [12] was “inactive” in each case. Besides, the Potency entry in [13] and in [14] was “inactive” each time. Further, the activity change, positive = activation in [5] (at 42.5 µM (top of the series)) is -5.94%. For the same compound, the Potency in assay [18] was 19 µM (active); in [10], 19 µM (active); in [15] it was 21.3 µM (active). Besides, in assay [16], the compound was classed as inactive.

For the compound `O=C(NC(=O)c1cc(F)c(F)cc1Cl)Nc1cc(F)ccc1N1CCC(C(=O)O)CC1`, the Potency result in assay [1], in [17], in [3], in [6], in assay [18] and in assay [7] was “inactive” throughout. The Potency result in assay [8], in assay [9], in [20], in assay [11], in [12] and in assay [13] was “inactive” throughout. Moreover, the max response in [10] is 19.9%. Besides, the result in [16] was inactive.

Regarding `CCOC(=O)c1cn2nc(OP(=S)(OCC)OCC)cc2nc1C`, the Potency entry in assay [1], in assay [17], in assay [6], in [7], in [8] and in [9] was “inactive” throughout. Moreover, the Potency entry in assay [11], in assay [12], in assay [13], in [14] and in assay [15] was “inactive” in each case. The Potency in [4] is 34.4 µM (active); in assay [18] it was 13.8 µM (active); in [20], 17.4 µM (active); in assay [10], 15.5 µM (active). The activity change, positive = activation in assay [5] (at 92.4 µM (top of the series)) is -40.1%. For the same compound, the outcome in [16] was inactive.

For the compound `CC(C)OC(=O)Cc1ccccc1`, the Potency entry in assay [1], in assay [17], in assay [3], in [6], in assay [18] and in assay [8] was “inactive” each time. For the same compound, the Potency result in [9], in [20], in assay [11], in [12], in [14] and in assay [15] was “inactive” in each case. In [10], the max response is 5.49%. Moreover, the compound was called inactive in [16].

Regarding `CCNC(=O)NC(=O)/C(C#N)=N/OC`, the Potency entry in [1], in assay [3], in assay [4], in [6], in assay [18] and in assay [7] was “inactive” throughout. Further, the Potency entry in assay [8], in assay [9], in assay [20], in assay [19], in assay [11] and in assay [12] was “inactive” throughout. For the same compound, the Potency entry in assay [14] and in assay [15] was “inactive” each time. Moreover, the result in assay [2] and in [16] was inactive. Also, the activity change, positive = activation in assay [5] (at 92.4 µM (top of the series)) was -6.66%. Further, in assay [10], the max response was 18.1%.

Turning to `CC(C)(C)OOC(C)(C)CCC(C)(C)OOC(C)(C)C`, the Potency result in assay [1], in [3], in assay [4], in assay [6], in assay [18] and in [7] was “inactive” throughout. Also, the Potency result in assay [8], in assay [9], in [20], in assay [19], in assay [11] and in assay [12] was “inactive” in each case. For the same compound, the Potency entry in assay [13], in assay [14] and in [15] was “inactive” in each case. For the same compound, the compound was called inactive in assay [2] and in assay [16]. In [5] (at 92.4 µM (top of the series)), the activity change, positive = activation was 2.37%. The max response in assay [10] is 9.43%.
